Measured values: PubChem BioAssay AID1347420 (Sanford-Burnham Center for Chemical Genomics, 2020)
About 980 (75%) of roughly 1,300 compounds were called active. Another 4% or so got no clear call; they are omitted. This is one part of the list.

molecular target: Sulfhydryl oxidase 1 (Homo sapiens) (UniProt O00391); assay: inhibition of human sulfhydryl oxidase QSOX1 – biochemical, HyperBlu H2O2 luminescence, HTS, primary screen (AID 1347420); settings: recombinant QSOX1, HyperBlu H2O2 luminescence; at 12.5 µM; stronger effect = higher value; active = any value above zero; note: values above 100% were filed as inconclusive
Sequence (O00391 whole entry, looked up): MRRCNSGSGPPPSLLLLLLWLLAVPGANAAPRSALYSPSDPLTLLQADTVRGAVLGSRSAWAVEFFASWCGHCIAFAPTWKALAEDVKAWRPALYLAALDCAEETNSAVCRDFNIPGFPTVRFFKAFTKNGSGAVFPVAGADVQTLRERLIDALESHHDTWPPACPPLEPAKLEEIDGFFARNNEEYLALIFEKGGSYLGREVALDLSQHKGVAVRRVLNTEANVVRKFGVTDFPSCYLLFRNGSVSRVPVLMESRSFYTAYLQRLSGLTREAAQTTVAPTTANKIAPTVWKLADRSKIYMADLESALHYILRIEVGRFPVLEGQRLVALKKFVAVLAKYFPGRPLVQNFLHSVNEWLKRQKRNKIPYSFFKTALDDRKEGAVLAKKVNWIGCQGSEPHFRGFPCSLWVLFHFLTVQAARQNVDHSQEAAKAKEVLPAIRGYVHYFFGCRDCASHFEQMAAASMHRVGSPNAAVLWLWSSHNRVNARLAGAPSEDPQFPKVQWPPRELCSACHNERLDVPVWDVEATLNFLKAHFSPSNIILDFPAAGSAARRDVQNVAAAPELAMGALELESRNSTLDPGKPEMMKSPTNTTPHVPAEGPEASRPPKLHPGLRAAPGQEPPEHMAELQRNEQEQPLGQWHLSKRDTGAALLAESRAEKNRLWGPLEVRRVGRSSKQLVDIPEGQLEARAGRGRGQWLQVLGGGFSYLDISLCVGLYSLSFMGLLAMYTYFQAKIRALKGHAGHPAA

inhibition, active:
CN1CC(O)C(O)C(O)C1CO (stereo not given) 11.1%
Cn1cnc([N+](=O)[O-])c1Sc1ncnc2nc[nH]c12 19.5%
C[C@]12C[C@H](O)[C@H]3[C@@H](CCC4=CC(=O)CC[C@@]43C)[C@@H]1CC[C@@H]2C(=O)CO 9.4%
O=C(O)COCCN1CCN(C(c2ccccc2)c2ccc(Cl)cc2)CC1 (stereo not given) 6.6%
Cn1c(=O)c2[nH]cnc2n(C)c1=O 20.2%
Clc1nccc2c1ccc1ccccc12 5.5%
Cc1cc2c(cc1Cl)N(C(=O)Nc1ccc(Oc3cccnc3C)nc1)CC2 2.9%
CCCCCCCCCCC(C)(C)C(=O)Nc1c(OC)cc(OC)cc1OC 15.9%
Nc1nc(OCC2CCCCC2)c2[nH]cnc2n1 11.1%
CCN(CC)CC(=O)Nc1c(C)cccc1C 6.5%
COc1ccccc1N1CCN(CCCCN2C(=O)c3ccccc3C2=O)CC1 2%
CC(N)=O 37.1%
C=CCN1CCc2cc(O)c(O)cc2C(c2ccccc2)C1 (stereo not given) 76.8%
COc1ccc2c(c1)c(CC(=O)O)c(C)n2Cc1ccc(Cl)cc1 5.8%
CN1C2CCC1CC(OC(=O)c1c[nH]c3ccccc13)C2 (stereo not given) 8.4%
CC(C)(Sc1ccc(CCN(CCCCC2CCCCC2)C(=O)NC2CCCCC2)cc1)C(=O)O 3%
NC(=O)c1cnccn1 6.1%
CSC(N)=NCCC[C@H](N)C(=O)O 8%
COCC(=O)O[C@]1(CCN(C)CCCc2nc3ccccc3[nH]2)CCc2cc(F)ccc2[C@@H]1C(C)C 2.9%
COc1cc(C(O)CO)ccc1OS(=O)(=O)O (stereo not given) 2.7%
NC12CC3CC(CC(C3)C1)C2 33.3%
CC[C@@H](C)[C@H]1O[C@]2(CC[C@@H]1C)C[C@@H]1C[C@@H](C/C=C(\C)[C@@H](O[C@H]3C[C@H](OC)[C@@H](O[C@H]4C[C@H](OC)[C@@H](O)[C@H](C)O4)[C@H](C)O3)[C@@H](C)/C=C/C=C3\CO[C@@H]4[C@H](O)C(C)=C[C@@H](C(=O)O1)[C@]34O)O2 10.8%
CN1[C@@H](CC(=O)c2ccccc2)CCC[C@H]1C[C@H](O)c1ccccc1 15.5%
Clc1ccc2c(c1)C(N1CCNCC1)=Nc1ccccc1O2 21.3%
COC(=O)[C@@H](N)Cc1ccc(O)c(O)c1 48.2%
CCOC(=O)c1cnc2c(cnn2CC)c1NN=C(C)C 19.1%
CN(Cc1cnc2nc(N)nc(N)c2n1)c1ccc(C(=O)N[C@@H](CCC(=O)O)C(=O)O)cc1 3.6%
Oc1cc2c(cc1O)CN(C(=S)NCCc1ccc(Cl)cc1)CCC2 83.2%
NC1CCN(O)C1=O (stereo not given) 30%
CCOC(=O)N1CCC(=C2c3ccc(Cl)cc3CCc3cccnc32)CC1 13.2%
COc1ccccc1N1CCN(CCN(C(=O)c2ccc(F)cc2)c2ccccn2)CC1 27.6%
N[C@@H](CS(=O)O)C(=O)O 16%
O=C(O)c1cc(=O)c2c(Cl)cc(Cl)cc2[nH]1 23.5%
CC(=O)[C@@]1(O)CC[C@H]2[C@@H]3CCC4=CC(=O)CC[C@]4(C)[C@H]3CC[C@@]21C 0.7%
NOCC(=O)O 3%
O=c1cc(-c2ccccc2)[nH]c2nc(Cl)ccc12 2.9%
c1ccc(-c2ccccn2)nc1 7.1%
CN1CCc2cc(O)c(O)cc2C(c2ccccc2)C1 (stereo not given) 67.4%
NCCc1ccc(O)c(O)c1 61.7%
CN(C)CCC(c1ccc(Cl)cc1)c1ccccn1 (stereo not given) 6.9%
CC(=O)Nc1nnc(S(N)(=O)=O)s1 14.5%
O=C(c1ccc(Cl)cc1)N1CCN(c2ccc([N+](=O)[O-])c3ncccc23)CC1 24.1%
Cc1nnc(SCC2=C(C(=O)O)N3C(=O)[C@@H](NC(=O)Cn4cnnn4)[C@H]3SC2)s1 10.4%
O=C(O)c1cccnc1C(=O)O 5.1%
CCN(CC)CCn1c(=O)c(Cc2ccc(OC)cc2)nc2ccccc21 11.3%

inhibition, inactive:
O=C1O/C(=C/Br)CCC1c1cccc2ccccc12 (stereo not given) -10.8%
NO -43.8%
COc1cc(/C=C(\C#N)C(=O)Nc2nnc(C(F)(F)F)s2)ccc1OCc1ccc(C(F)(F)F)cc1C(F)(F)F -0.4%
CCn1nc(C(=O)O)c(=O)c2cc3c(cc21)OCO3 0%
Clc1ccc(Cn2c(CN3CCCC3)nc3ccccc32)cc1 -2.3%
NCCNC(=O)c1ncsc1-c1cccc(F)c1 -11.5%
CC(=O)/C(C)=N/O -16.7%
CCCCCCCCCCCCCCCCCCOC[C@H](COP(=O)([O-])OCC[N+](C)(C)C)OC -5.6%
C[C@]12CCC(=O)C=C1CC[C@@H]1[C@@H]2CC[C@@]2(C)[C@H]1CC[C@]2(O)C(=O)CO -11%
NC(=O)C1=C[N+](=C2OC(COP(=O)(O)OP(=O)([O-])OC[C@H]3O[C@@H](n4cnc5c(N)ncnc54)C(OP(=O)(O)O)[C@H]3O)C(O)C2O)C=CC1 (stereo not given in full) -12.9%
